Source: PubChem
D2 ag-1 – activates the human D2 dopamine receptor. HEK293 T-REx D2 cells, calcium flux agonist mode. activation, % at 2 µM. hit rate 0.53% among 340,000. AID 485358;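 active = activation over 3 SD above normal in the single-dose calcium agonist read, cut at about 30% in these data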; note: 0% is about no effect
Target sequence (P14416 whole entry, looked up): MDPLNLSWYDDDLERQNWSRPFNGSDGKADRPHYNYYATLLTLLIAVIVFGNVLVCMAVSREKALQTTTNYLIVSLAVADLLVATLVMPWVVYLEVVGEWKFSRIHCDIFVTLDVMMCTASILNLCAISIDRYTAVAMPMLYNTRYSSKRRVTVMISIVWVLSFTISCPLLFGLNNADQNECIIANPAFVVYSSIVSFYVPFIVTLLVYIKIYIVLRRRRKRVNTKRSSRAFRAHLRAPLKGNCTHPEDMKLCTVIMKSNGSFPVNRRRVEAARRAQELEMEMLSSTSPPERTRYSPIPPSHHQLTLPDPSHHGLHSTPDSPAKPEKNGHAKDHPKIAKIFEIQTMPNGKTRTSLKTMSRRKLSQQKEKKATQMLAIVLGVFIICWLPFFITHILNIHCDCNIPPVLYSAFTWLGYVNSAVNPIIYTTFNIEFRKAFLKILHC
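HEK293 Trex D2 cells, tetracycline-induced, o/n 30 C 5% CO2; no-wash Ca dye, RT 30–90 min; 10-cycle baseline, 23 nl cpd added, kinetic Ca read 180 s; agonist hits = positive Ca response.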
D2 antagonist – antagonizes the human D2 dopamine receptor; P14416; hit rate 2% among 340,000; HEK293 TREx D2 cells, calcium flux, dopamine EC80; AID 485344; inhibition, % at 10 µM; in the data active = inhibition above about 30%; inactive = below that, where a call was filed; note: 0% is about no effect
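Read-out: kinetic calcium fluorescence (1 cycle/s) in inducible HEK293 T-REx D2 cells after an EC80 dopamine addition that followed 180 s compound preincubation. Loss of the dopamine response indicates antagonism.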
D2 PAM-1 – positive allosteric modulators of human D2 dopamine receptor | P14416 | DiscoveRx D2 beta-arrestin cells, luminescence, 90 min; 100% = 57 uM dopamine signal | potentiation, % (concentration not given with the values) | hit rate 0.23% among 360,000; in the data active = potentiation above about 50%; inconclusive = mostly about 30% to 49%
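D2 cells co-treated with compound plus 50 nM dopamine (EC20) for 90 min at 37 deg C to detect potentiation. Beta-arrestin recruitment was read as enzyme-fragment luminescence after 1 h at ambient temperature. Full response was set by 57 uM dopamine.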
D2 PAM-2 – positively modulates the human D2 dopamine receptor allosterically | P14416 | HEK293 T-REx D2, calcium flux, EC20 dopamine potentiation | potentiation, % at 10 µM | hit rate 0.34% among 340,000;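 active = potentiation over 3 SD above the plate norm, cut at about 30% in these data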; note: 0% is about no effect
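Tetracycline-induced Hek293 Trex D2 cells, force-coupled to calcium, loaded with no-wash calcium dye. Compound added with 180 s kinetic read for agonism, then EC20 dopamine and a further 180 s read for potentiation.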
D2 ag-2 – activates the human D2 dopamine receptor; P14416; DiscoveRx PathHunter D2 beta-arrestin, luminescence, 90 min; 100% = 57 uM dopamine signal; activation, % (concentration not given with the values); hit rate 0.084% among 360,000; AID 624465; in the data active = activation above about 40%; inconclusive = between about 15% and that limit
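Agonist mode: compounds alone added to overnight-plated D2 PathHunter cells for 90 min at 37 C, with 57 uM final dopamine (EC100) defining full response. Beta-arrestin recruitment detected by chemiluminescent reagent, read after 1 h at ambient temperature.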
Starred values were filed as active, the others as inactive; ? = inconclusive; . = not tested or not shown. Compounds with a hit are over-represented: about 2.4% of the library has one in this group of screens.

SMILES | D2 ag-1 | D2 antagonist | D2 PAM-1 | D2 PAM-2 | D2 ag-2
CCOc1cc(-c2noc(N)c2C#N)cc(OCC)c1OCC | 1 | 1 | 130* | 27 | 41*
Cc1nnc(SCC(=O)N2CCCC(N3CCN(c4ccc(F)cc4)CC3)C2)o1 (stereo unspecified) | 0 | -6 | -13 | 13 | -2
CCCOc1ccc(C(=O)NCC(c2cccs2)N(C)C)cc1 (stereo unspecified) | -1 | 14 | -1 | -10 | -2
Cn1c(CCN2CCCCC2)nc2cc(NS(=O)(=O)c3ccc(Cl)cc3)ccc21 | 0 | 14 | -36 | 3 | -1
O=C(CSc1n[nH]c(-c2ccccn2)n1)Nc1ccccc1F | 0 | 6 | 1 | -11 | -3
CC(C)(C)c1ccc(-c2cn(-c3ccc(Br)cc3)c3[n+]2CCCS3)cc1 | 1 | 42* | -10 | -13 | -1
O=C1NCN(c2ccccc2)C12CCN(CCCC(c1ccc(F)cc1)c1ccc(F)cc1)CC2 | 4 | 69* | -33 | -26 | -7
CC1CCCC(C)N1CCCNC(=O)Cn1ncc2c([nH]c3ccccc32)c1=O (stereo unspecified) | 0 | 8 | -9 | -3 | 1
Nc1ccc(-c2nc3ncccc3o2)cc1 | 0 | 33* | -1 | 2 | -3
CC(C)CCNC(=O)c1ccc2c(c1)N(C)C(=O)c1ccccc1S2 | 2 | 47* | -23 | -21 | -2
COc1ccc(S(=O)(=O)N2CCCCCC2)cc1C(=O)N1CCCCC1 | 0 | -11 | -4 | -4 | 3
Cc1cc(C)c(-c2csc(NC(=O)C3=COCCO3)n2)cc1C | -1 | 32* | -18 | 3 | -1
CN1CCN(CCOC2Cc3ccccc3Sc3ccc(Cl)cc32)CC1 (stereo unspecified) | 0 | 88* | -37 | -41 | -2
CC(=O)NCCC(=O)Nc1ncc(S(=O)(=O)c2ccc([N+](=O)[O-])cc2)s1 | 0 | -19 | 52* | 7 | 10
CN1CCN(Cc2cccc(Oc3ccccc3)c2)CC1 | 0 | -1 | -28 | 6 | -1
CC(NC(=O)c1ccc(Cl)cc1)c1nnc(SCc2ccc([N+](=O)[O-])cc2)n1C (stereo unspecified) | 1 | 32* | -4 | -11 | 1
O=C(CCc1nnc2n(Cc3ccc(Cl)cc3)c(=O)c3ccccc3n12)N1CCN(c2ccccn2)CC1 | -1 | -19 | -5 | -2 | 5
COc1ccc(Cl)cc1NC(=S)NCCc1ccc(S(N)(=O)=O)cc1 | 0 | 24 | -16 | -3 | -4
COc1ccc(N2CCN(CCCn3c(=S)[nH]c4ccccc4c3=O)CC2)cc1 | 0 | -41 | -7 | -30 | 8
CC(=C/c1ccc(C(C)C)cc1)/C=N/NC(=O)c1ccncc1 | -5 | 36* | 2 | 4 | 4
CCOC(=O)c1c(C)n(-c2ccccc2)c2ccc(OC(=O)c3ccccc3NC(=O)C(C)(C)C)cc12 | 0 | . | . | -1 | .
CC(C)OCCCn1c(=S)[nH]c2cc3c(cc2c1=O)OCO3 | -1 | 50* | 16 | 2 | 1
O=C(c1ccc(=O)[nH]c1)N1CCN(S(=O)(=O)c2ccccc2)CC1 | 0 | 31* | 0 | 23 | -4
CCOc1cc(/C=N/NC(=O)c2nnn(-c3nonc3N)c2C)ccc1OCc1cccc(F)c1 | 0 | -7 | -5 | 55* | -2
Cc1ccc(C)c(CSC2=NCCN2C(=O)c2cccs2)c1 | -2 | -21 | -27 | -1 | -7
SMILES | D2 ag-1 | D2 antagonist | D2 PAM-1 | D2 PAM-2 | D2 ag-2
CCN1CCN(C(=O)c2ccc3c(c2)N(Cc2ccc(Cl)cc2)C(=O)c2ccccc2S3(=O)=O)CC1 | . | . | . | -23 | .
Cc1ccc(CCNC(=O)c2cc3c(-c4ccccc4F)nn(C)c3s2)cc1 | 0 | . | . | -14 | .
COc1ccc(CCNS(=O)(=O)c2ccc(N3CCCCS3(=O)=O)cc2)cc1OC | 1 | . | . | 0 | .
Cc1nc(-c2cccc(F)c2)sc1CCNC(=O)Cc1ccc(F)cc1 | -2 | . | . | -11 | .
CSCCC(NS(=O)(=O)c1ccc(Cl)c(Cl)c1)C(=O)O (stereo unspecified) | 0 | 1 | -6 | -7 | -4
CCc1cc(C(=O)N2CCN(S(=O)(=O)c3ccc(Cl)cc3)CC2)sc1C | 0 | 39* | -8 | -19 | -2
Cc1ccc(-c2cc(C(=O)NCCc3ccccc3)c3c(-c4ccc(C)cc4)[nH]nc3n2)cc1 | 0 | . | . | 5 | .
CC(=O)Nc1sc2c(c1-c1nc3ccccc3s1)CCN(C(C)C)C2 | 47* | -7 | -18 | -2 | -6
O=C(C1COc2ccccc2O1)N1CCc2ccccc21 (stereo unspecified) | 0 | 35* | 26 | 5 | 0
O=C1CC(N2CCC(C(=O)N3CCCCC3)CC2)C(=O)N1 (stereo unspecified) | 2 | 38* | -8 | . | -2
O=C1CN2C(=N1)N(Cc1ccccc1)c1ccccc12 | 1 | 71* | 6 | -13 | 0
COc1ccc(C)cc1NC(=O)CNC(c1ccccc1)c1ccc(C)cc1 (stereo unspecified) | 1 | -5 | -11 | 0 | 0
CC(/C=N/NC(=O)c1cccc(F)c1)=C\c1ccccc1 | -1 | 33* | -18 | -38 | 3
CCOc1ccc(/C=N/NC(=O)c2cc3c(OC)cc(OC)c(OC)c3[nH]2)cc1 | 0 | 56* | -2 | -20 | 11
COC(=O)C1=CN(CC2CCCO2)C=C(C(=O)OC)C1c1ccccc1C(F)(F)F (stereo unspecified) | 0 | 43* | 12 | 6 | -1
O=C(CSc1nnc(COc2ccc(F)cc2)o1)N1CCCCC1 | 0 | 97* | 1 | -15 | -3
O=C(Nc1ccnn1C1CCN(Cc2ccccc2OCCO)CC1)c1cccc(F)c1 | 1 | 40* | -33 | -13 | 0
Cc1ccsc1/C=N/NC(=O)c1ccncc1 | 1 | -2 | -5 | -1 | -2
Cc1ccc(C)c(CN2C(=O)c3ccccc3S(=O)(=O)c3ccc(C(=O)N4CCN(c5ccccc5F)CC4)cc32)c1 | 0 | . | . | 12 | .
CNc1nc(CC(C)=O)ns1 | 0 | -6 | -9 | 21 | -1
Cc1ccc(Nc2nc(N)c([N+](=O)[O-])c(N3CCOCC3)n2)cc1C | -2 | 3 | -6 | 21 | -9
C=CCn1c(COc2ccc(F)cc2)nnc1SC(C)C(=O)NCC1CCCO1 (stereo unspecified) | 0 | 61* | -7 | -13 | -4
C=CCc1cccc(C=Nc2cc(Br)ccc2O)c1O | 1 | 3 | 72* | -2 | ?
COc1ccc(Nc2nc(C(=O)N3CCc4cc(OC)c(OC)cc4C3)cs2)cc1 | -2 | 22 | 4 | -1 | 10
CC(=O)Nc1cc(C(=O)NCc2ccc(C)cc2)ccc1Sc1ccc(C)cc1 | 1 | . | . | 10 | .
